Experimental data from the supplement of paper PMC10849652.
Targets with a hit are over-represented here; the source holds about 8,800 in all. About 0.5% of all pairs of compound and target were hits.

Each target was assayed with CN1CCC(CNc2ccc3ncc(-c4cccc(OC(F)(F)F)c4)n3n2)CC1 (assay: log2 fold change, soluble protein after heating vs DMSO (PISA); higher = thermal stabilisation; K562 lysate, 10 uM; active = over 0.2 and 3.5 SD of the protein, either way, in both replicates (recomputed)).
In short: (§1)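 The values are log-two fold changes in thermal stability compared with solvent controls and come from duplicates. They were obtained by TMTpro 16plex LC-MS/MS, with channel sums equalised, on the supernatant after 21,000xg for 90 min. That supernatant came from crude K562 extract at 1 mg/mL protein treated with 10 μM compound for 30 min, heated for 3 min across 48°C-58°C, pooled and brought to 0.5% NP-40 at 4°C.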

Sequence of UniProt Q8TB03 (Q8TB03 whole entry, looked up): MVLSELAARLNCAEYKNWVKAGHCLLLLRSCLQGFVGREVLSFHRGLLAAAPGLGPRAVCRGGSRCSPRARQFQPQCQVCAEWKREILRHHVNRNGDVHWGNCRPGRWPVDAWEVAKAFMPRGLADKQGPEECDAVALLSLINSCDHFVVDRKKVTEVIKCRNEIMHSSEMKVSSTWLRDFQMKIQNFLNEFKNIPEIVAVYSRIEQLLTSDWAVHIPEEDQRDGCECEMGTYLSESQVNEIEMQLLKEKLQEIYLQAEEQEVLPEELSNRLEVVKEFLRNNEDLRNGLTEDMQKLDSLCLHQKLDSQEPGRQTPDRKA
Sequence of UniProt P61024 (P61024 whole entry, looked up): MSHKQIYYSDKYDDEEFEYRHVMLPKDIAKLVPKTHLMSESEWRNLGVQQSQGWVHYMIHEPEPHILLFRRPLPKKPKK
Sequence of UniProt Q8NF50 (Q8NF50 whole entry, looked up): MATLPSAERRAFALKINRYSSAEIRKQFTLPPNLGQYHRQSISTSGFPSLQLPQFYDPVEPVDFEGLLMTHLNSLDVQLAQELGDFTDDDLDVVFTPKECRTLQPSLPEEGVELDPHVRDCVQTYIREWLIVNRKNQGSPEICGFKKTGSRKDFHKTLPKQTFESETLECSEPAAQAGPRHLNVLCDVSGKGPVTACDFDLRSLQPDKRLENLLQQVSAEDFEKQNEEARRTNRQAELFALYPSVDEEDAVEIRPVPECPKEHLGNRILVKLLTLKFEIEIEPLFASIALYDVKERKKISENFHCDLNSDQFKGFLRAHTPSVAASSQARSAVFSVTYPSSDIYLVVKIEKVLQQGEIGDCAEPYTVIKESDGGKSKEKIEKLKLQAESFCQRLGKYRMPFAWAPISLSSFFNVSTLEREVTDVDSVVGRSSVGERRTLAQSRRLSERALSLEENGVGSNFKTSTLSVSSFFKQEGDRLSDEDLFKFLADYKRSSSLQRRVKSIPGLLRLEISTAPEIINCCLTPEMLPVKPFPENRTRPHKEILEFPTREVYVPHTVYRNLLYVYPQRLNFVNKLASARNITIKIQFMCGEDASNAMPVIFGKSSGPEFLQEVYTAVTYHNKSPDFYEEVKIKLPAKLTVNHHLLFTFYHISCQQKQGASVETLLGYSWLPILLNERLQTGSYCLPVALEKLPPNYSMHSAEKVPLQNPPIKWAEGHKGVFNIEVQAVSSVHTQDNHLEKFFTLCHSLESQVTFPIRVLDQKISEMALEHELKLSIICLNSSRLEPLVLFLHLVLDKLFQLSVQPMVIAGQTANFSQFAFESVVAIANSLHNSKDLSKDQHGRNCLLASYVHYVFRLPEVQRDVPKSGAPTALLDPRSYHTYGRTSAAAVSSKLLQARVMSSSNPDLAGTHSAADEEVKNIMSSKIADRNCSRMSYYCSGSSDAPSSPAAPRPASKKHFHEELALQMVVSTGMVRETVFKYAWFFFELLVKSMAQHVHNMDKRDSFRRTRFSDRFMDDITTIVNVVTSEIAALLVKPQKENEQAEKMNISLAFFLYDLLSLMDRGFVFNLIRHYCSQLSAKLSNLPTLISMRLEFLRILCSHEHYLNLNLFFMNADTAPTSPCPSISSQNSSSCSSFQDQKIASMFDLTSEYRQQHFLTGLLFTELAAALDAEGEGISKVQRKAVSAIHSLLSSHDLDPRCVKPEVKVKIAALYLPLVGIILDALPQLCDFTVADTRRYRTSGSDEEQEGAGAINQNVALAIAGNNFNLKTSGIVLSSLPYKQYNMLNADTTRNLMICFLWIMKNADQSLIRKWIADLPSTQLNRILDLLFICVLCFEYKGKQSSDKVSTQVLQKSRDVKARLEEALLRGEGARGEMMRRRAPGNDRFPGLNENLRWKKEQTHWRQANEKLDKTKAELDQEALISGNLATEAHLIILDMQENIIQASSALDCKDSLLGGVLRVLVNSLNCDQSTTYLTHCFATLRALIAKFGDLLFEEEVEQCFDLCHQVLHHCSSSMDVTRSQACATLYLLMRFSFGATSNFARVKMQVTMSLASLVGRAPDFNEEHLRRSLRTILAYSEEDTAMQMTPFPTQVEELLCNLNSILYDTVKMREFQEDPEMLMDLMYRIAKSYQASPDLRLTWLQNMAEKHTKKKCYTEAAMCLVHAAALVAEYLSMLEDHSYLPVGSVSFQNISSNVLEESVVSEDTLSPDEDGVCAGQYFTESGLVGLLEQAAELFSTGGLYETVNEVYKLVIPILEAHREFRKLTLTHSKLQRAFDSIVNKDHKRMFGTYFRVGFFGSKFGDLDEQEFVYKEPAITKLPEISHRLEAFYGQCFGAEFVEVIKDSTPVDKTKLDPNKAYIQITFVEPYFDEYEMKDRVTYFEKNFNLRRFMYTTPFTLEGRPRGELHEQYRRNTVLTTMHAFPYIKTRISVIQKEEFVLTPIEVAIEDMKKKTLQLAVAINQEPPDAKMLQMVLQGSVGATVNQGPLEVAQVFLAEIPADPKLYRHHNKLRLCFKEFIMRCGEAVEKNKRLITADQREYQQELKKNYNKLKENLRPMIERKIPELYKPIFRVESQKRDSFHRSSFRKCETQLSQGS
Sequence of UniProt Q5EBM0 (Q5EBM0 whole entry, looked up): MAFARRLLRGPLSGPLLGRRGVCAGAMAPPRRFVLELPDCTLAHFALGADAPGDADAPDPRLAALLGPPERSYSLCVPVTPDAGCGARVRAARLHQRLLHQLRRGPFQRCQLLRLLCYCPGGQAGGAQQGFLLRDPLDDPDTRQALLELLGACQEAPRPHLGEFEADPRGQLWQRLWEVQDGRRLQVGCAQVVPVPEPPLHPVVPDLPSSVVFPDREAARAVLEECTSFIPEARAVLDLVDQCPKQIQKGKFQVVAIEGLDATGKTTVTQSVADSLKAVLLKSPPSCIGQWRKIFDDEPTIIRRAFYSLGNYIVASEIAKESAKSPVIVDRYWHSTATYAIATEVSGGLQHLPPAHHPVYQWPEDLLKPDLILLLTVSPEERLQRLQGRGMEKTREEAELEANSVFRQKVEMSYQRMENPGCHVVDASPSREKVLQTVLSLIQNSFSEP
Sequence of UniProt O75208 (O75208 whole entry, looked up): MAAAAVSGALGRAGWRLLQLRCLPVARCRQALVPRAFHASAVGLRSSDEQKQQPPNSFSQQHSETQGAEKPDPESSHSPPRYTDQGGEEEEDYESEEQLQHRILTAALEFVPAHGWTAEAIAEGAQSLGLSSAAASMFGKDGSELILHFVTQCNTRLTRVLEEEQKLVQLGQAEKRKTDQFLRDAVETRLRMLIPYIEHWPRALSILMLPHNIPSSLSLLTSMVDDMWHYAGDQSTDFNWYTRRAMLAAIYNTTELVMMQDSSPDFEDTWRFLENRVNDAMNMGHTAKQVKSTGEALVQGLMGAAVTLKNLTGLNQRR
Sequence of UniProt Q16850 (Q16850 whole entry, looked up): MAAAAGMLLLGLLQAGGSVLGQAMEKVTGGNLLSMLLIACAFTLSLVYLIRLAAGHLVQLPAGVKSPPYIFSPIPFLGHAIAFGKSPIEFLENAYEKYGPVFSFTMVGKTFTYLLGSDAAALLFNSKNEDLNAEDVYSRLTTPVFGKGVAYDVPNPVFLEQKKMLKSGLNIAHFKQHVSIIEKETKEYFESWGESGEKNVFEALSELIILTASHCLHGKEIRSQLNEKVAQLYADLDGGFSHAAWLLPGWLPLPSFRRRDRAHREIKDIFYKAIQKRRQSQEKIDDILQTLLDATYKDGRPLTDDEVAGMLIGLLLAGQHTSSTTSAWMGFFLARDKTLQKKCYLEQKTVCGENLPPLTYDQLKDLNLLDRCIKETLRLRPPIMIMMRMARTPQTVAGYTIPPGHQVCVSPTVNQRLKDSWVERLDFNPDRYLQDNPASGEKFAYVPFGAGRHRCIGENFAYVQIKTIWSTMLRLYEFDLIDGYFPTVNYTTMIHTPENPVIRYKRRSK
Sequence of UniProt Q8TDD1 (Q8TDD1 whole entry, looked up): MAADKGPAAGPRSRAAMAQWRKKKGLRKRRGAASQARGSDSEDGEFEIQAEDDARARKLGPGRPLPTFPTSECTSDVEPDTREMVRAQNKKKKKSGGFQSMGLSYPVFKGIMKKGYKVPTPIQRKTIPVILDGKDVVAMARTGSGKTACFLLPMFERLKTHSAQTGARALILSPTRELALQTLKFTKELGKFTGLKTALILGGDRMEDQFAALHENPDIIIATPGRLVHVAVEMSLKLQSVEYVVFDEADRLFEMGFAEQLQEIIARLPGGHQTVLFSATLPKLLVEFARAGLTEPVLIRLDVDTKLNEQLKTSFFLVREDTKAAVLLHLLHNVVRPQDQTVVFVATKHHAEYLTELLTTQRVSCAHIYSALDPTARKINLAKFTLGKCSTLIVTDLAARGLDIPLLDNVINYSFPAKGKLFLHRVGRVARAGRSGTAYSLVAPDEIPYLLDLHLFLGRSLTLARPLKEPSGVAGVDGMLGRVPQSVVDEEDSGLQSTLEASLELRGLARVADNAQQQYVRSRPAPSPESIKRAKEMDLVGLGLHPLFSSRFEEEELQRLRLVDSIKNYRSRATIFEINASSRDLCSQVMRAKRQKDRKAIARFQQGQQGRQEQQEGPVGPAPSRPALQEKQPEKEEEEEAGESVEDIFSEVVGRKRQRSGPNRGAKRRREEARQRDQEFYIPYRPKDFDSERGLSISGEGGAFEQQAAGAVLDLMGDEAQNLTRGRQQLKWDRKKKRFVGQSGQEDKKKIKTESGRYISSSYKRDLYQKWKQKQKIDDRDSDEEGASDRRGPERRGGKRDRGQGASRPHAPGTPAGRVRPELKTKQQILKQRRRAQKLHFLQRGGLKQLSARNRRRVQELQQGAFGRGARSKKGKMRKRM
Sequence of UniProt P68400 (P68400 whole entry, looked up): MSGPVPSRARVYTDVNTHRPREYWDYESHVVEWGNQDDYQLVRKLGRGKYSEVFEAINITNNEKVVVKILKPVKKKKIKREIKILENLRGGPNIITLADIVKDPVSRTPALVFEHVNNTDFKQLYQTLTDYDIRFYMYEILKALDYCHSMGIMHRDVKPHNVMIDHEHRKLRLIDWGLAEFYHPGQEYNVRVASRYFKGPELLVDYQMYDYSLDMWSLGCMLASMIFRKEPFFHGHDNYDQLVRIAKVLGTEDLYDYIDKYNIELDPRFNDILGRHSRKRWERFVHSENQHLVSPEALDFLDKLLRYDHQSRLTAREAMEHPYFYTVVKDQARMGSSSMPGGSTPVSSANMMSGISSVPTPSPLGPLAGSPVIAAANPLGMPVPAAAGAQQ

Row | Target | log2 fold change
1 | CIP2A (UniProt Q8TCG1) | -0.075 (inactive)
2 | DOCK8 (UniProt Q8NF50) | -0.033 (inactive)
3 | COQ9 (UniProt O75208) | -0.066 (inactive)
4 | CKS1B (UniProt P61024) | -0.268 (inactive)
5 | CXXC1 isoform 2 (UniProt Q9P0U4) | 0.041 (inactive)
6 | CXorf38 (UniProt Q8TB03) | 0.04 (inactive)
7 | DDX54 isoform 2 (UniProt Q8TDD1) | 0 (inactive)
8 | CSNK2A1 (UniProt P68400) | 0.165 (inactive)
9 | DMAC2L (UniProt Q99766) | 0.053 (inactive)
10 | DCP2 (UniProt Q8IU60) | -0.13 (inactive)
11 | CYP51A1 (UniProt Q16850) | -0.066 (inactive)
12 | CMPK2 (UniProt Q5EBM0) | 0.007 (inactive)

What follows are targets tested with CN1CCN(CCOc2cc(OC3CCOCC3)c3c(Nc4c(Cl)ccc5c4OCO5)ncnc3c2)CC1 [saracatinib] in the same assay as above.
In short: as §1

Row | Target | log2 fold change
13 | CKM (UniProt P06732) | -0.014 (inactive)
14 | CMIP (UniProt Q8IY22) | 0.014 (inactive)
15 | COG6 (UniProt Q9Y2V7) | 0.073 (inactive)
16 | DGCR8 (UniProt Q8WYQ5) | 0.042 (inactive)
17 | COPZ1 isoform 4 (UniProt P61923) | 0.018 (inactive)
18 | DENND6A (UniProt Q8IWF6) | -0.012 (inactive)
19 | CKAP5 (UniProt Q14008) | 0.005 (inactive)
20 | CNOT2 (UniProt Q9NZN8) | -0.013 (inactive)
21 | COL6A5 (UniProt A8TX70) | -0.048 (inactive)
22 | DCP1A (UniProt Q9NPI6) | -0.006 (inactive)
23 | COG2 (UniProt Q14746) | 0.002 (inactive)
24 | DEF6 (UniProt Q9H4E7) | 0.07 (inactive)
25 | CSDE1 isoform 4 (UniProt O75534) | 0.003 (inactive)
26 | CNOT6L (UniProt Q96LI5) | 0.048 (inactive)
27 | DHRS11 (UniProt Q6UWP2) | 0.013 (inactive)
28 | DNAJC1 (UniProt Q96KC8) | 0.029 (inactive)
29 | DOCK7 (UniProt Q96N67) | -0.028 (inactive)
30 | CTNND1 isoform 3 (UniProt O60716) | -0.012 (inactive)

Row | Target | log2 fold change
31 | CHUK (UniProt O15111) | 0.059 (inactive)
32 | COG5 isoform 2 (UniProt Q9UP83) | 0.057 (inactive)
33 | CSTB (UniProt P04080) | 0.013 (inactive)
34 | CHORDC1 (UniProt Q9UHD1) | -0.006 (inactive)
35 | CSTF2 (UniProt P33240) | 0.007 (inactive)
36 | CIP2A (UniProt Q8TCG1) | 0.009 (inactive)
37 | DOCK8 (UniProt Q8NF50) | 0.012 (inactive)
38 | COQ9 (UniProt O75208) | -0.001 (inactive)
39 | CKS1B (UniProt P61024) | 0.044 (inactive)
40 | CXXC1 isoform 2 (UniProt Q9P0U4) | -0.066 (inactive)
41 | CXorf38 (UniProt Q8TB03) | 0.105 (inactive)
42 | DDX54 isoform 2 (UniProt Q8TDD1) | -0.015 (inactive)
43 | CSNK2A1 (UniProt P68400) | -0.028 (inactive)
44 | DMAC2L (UniProt Q99766) | 0.058 (inactive)
45 | DCP2 (UniProt Q8IU60) | -0.023 (inactive)
46 | CYP51A1 (UniProt Q16850) | -0.043 (inactive)
47 | CMPK2 (UniProt Q5EBM0) | 0.006 (inactive)

Each target was assayed with CN1CCN(c2nc(C3=C(c4c[nH]c5ccccc45)C(=O)NC3=O)c3ccccc3n2)CC1 [sotrastaurin] in the same assay as above.
In short: as §1

Row | Target | log2 fold change
48 | CKM (UniProt P06732) | 0.086 (inactive)
49 | CMIP (UniProt Q8IY22) | 0.017 (inactive)
50 | COG6 (UniProt Q9Y2V7) | -0.017 (inactive)
51 | DGCR8 (UniProt Q8WYQ5) | 0.04 (inactive)
52 | COPZ1 isoform 4 (UniProt P61923) | 0.01 (inactive)
53 | DENND6A (UniProt Q8IWF6) | -0.027 (inactive)
54 | CKAP5 (UniProt Q14008) | 0.025 (inactive)
55 | CNOT2 (UniProt Q9NZN8) | 0.002 (inactive)
56 | COL6A5 (UniProt A8TX70) | -0.03 (inactive)
57 | DCP1A (UniProt Q9NPI6) | -0.053 (inactive)
58 | COG2 (UniProt Q14746) | 0.037 (inactive)
59 | DEF6 (UniProt Q9H4E7) | 0.004 (inactive)
60 | CSDE1 isoform 4 (UniProt O75534) | -0.018 (inactive)
61 | CNOT6L (UniProt Q96LI5) | -0.019 (inactive)
62 | DHRS11 (UniProt Q6UWP2) | 0.004 (inactive)
63 | DNAJC1 (UniProt Q96KC8) | -0.002 (inactive)
64 | DOCK7 (UniProt Q96N67) | 0.02 (inactive)
65 | CTNND1 isoform 3 (UniProt O60716) | 0.024 (inactive)

Row | Target | log2 fold change
66 | CHUK (UniProt O15111) | 0.017 (inactive)
67 | COG5 isoform 2 (UniProt Q9UP83) | 0.08 (inactive)
68 | CSTB (UniProt P04080) | 0.086 (inactive)
69 | CHORDC1 (UniProt Q9UHD1) | -0.036 (inactive)
70 | CSTF2 (UniProt P33240) | 0.038 (inactive)
71 | CIP2A (UniProt Q8TCG1) | 0.014 (inactive)
72 | DOCK8 (UniProt Q8NF50) | 0.023 (inactive)
73 | COQ9 (UniProt O75208) | -0.101 (inactive)
74 | CKS1B (UniProt P61024) | 0.025 (inactive)
75 | CXXC1 isoform 2 (UniProt Q9P0U4) | -0.04 (inactive)
76 | CXorf38 (UniProt Q8TB03) | 0.018 (inactive)
77 | DDX54 isoform 2 (UniProt Q8TDD1) | 0.045 (inactive)
78 | CSNK2A1 (UniProt P68400) | 0.019 (inactive)
79 | DMAC2L (UniProt Q99766) | -0.012 (inactive)
80 | DCP2 (UniProt Q8IU60) | -0.01 (inactive)
81 | CYP51A1 (UniProt Q16850) | 0.001 (inactive)
82 | CMPK2 (UniProt Q5EBM0) | -0.019 (inactive)
